Test results: the supplement of paper PMC11417369
Over roughly 25,000 sequences, “ln(normalized median fluorescence intensity)” has its median near 9.3; the highest 2% begin near 10. Shown is part of a subset that was picked to be rich in the highest values.

tested on: PF3D7_0420300 AP2 domain 1 (GST-tagged); test: gcPBM binding intensity (ln(normalized median fluorescence intensity)); higher = stronger DNA binding
Outline: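 Probes on an Agilent 4 × 180k array were primer-extended, double-stranded and 36 bp long, taken from intergenic genomic regions, with negative controls added. GST-tagged P. falciparum DNA-binding domains from E. coli, about 25 μg on average, were applied to the array for 1 h in 1× PBS containing 1% milk, 0.2 mg/ml BSA, 0.5% salmon testes DNA and 0.03% Triton X-100. Binding intensity, obtained after Alexa488 anti-GST antibody detection and a 488 nm scan, is the highest Masliner-normalised natural-log median intensity across replicate spots of either probe orientation.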

Sequence | gcPBM binding intensity (ln)
ATACATATATACATATGTACATATATATATATATAT [XGTACX_site8206] | 9.3
TGCACAAAATTATGCACACACCTAAAATTAATTTTT [CACACA_site5596] | 9.46
TATAAGCTTTCAATGTGTACATATTATTTTATTATT [XGTACX_site3988] | 9.44
CATATATACTCATACACACACACACCGACACAGACA [CACACA_site5026] | 10.1
TTATAATCAATGAATACACACATATATTTAATTAAT [CACACA_site3613] | 9.47
CATACACCCCAACACACACACACACCCATATATAAT [CACACA_site8097] | 10.4
TAACAAAATGTAAATAAACACACATATATATATATA [CACACA_site8352] | 9.37
CATACAGACGAACACACACACATATAAATATAAATA [CACACA_site6443] | 9.91
ACGTTTACGTTATTATGTACGTAATATATCATACCT [XGTACX_site5006] | 9.09
AATCAAAACATTAAAAAGAAAAAATATATATATATA [CACACA_negctrl_site366] | 9.03
ATACTAAATGAACACACACACATATATATATATAAT [CACACA_site4232] | 10.1
TATATTGAAAATAAAACATGCAATCACTCATACATA [TGCATGCA_site248] | 9.36
TAAATATATAAATACACACACACCAAAGCAATAGAT [CACACA_site5605] | 10.2
TATACGTATACCTATACACACATATATATATATATA [CACACA_site1273] | 9.49
AAAAAGTGACTCCTTACACACTTTACATAATTTAGT [CACACA_site4606] | 9.46
AAAAAAAAAAAACACACACACACACCCACAAAATAT [CACACA_site1447] | 10.2
ATAATATATATATTTTGTACACATGAAAAGGAGGAT [XGTACX_site5034] | 9.52
TATATAAAGAAACACACACACACCTTATAATTATTA [CACACA_site4062] | 10
GTGCATATCTGATATACACACAATAAAATAGTATGT [CACACA_site7203] | 9.33
TATTTATTAAAACACACACACACACCGACAAAATAA [CACACA_site4293] | 10.1
CATATAAAAAGACACACACACACATATATATATATA [CACACA_site940] | 10
ATTGTGCTCATCAGCACACACAACATCATGTAATAA [CACACA_site1863] | 9.47

Sequence | gcPBM binding intensity (ln)
CACCCATACAGACATACACACACATATATATTAATA [CACACA_site8077] | 9.87
CACGCGCACGAACACACACACACACGCATATAAATA [CACACA_site7103] | 10.3
CACACGCACGAACACACACACATATAAATATAAATA [CACACA_site6299] | 9.92
AATACATACAGACACACACACACATATATATATATA [CACACA_site3558] | 10.1
CAAATACCCGGACACACACACACAAAAAAAAAAAAA [CACACA_site4441] | 9.99
ATATTTTTTTTTTTCACACACATTTAGATTGTATTA [CACACA_site3137] | 9.86
CATATTTGGAAACACACACACATATTTATATATATA [CACACA_site3569] | 9.95
TATAAATAAATTTATACACACACACCCATATATATA [CACACA_site8183] | 10
AAAGCACCCAGGCACACACACAAAGGAAAAGAAAAA [CACACA_site232] | 9.83
ATACAACAGATATATACACACATATAACAATAATAA [CACACA_site7560] | 9.93
TATAACATAAAACACACACACATACATACACAAAAA [CACACA_site1804] | 10.1
TAATAAACCAAACTAAACAATATATCAAAAAGCACA [CACACA_negctrl_site269] | 9.75
AAATTTGGCAGACACACACACACACGCACACGCACA [CACACA_site6423] | 10.3
TATATTTTCTATAGGTGTACTCCACATGCGGTGTTA [XGTACX_site7471] | 9.08
AAAAATATAAACTGCACACACACAAAAAAAGAAAAA [CACACA_site648] | 10.1
AAAATTCATATATACACACACGCACATATATATATA [CACACA_site90] | 9.85
CGCACTAAAAAACACACACACACACCCATATATATA [CACACA_site4152] | 10.3
AAGAGAAATGGGCACACACACACATATTATATATAT [CACACA_site1531] | 10.1
TATATTAAAAAAAAATGTACATATATATAATATATA [XGTACX_site1935] | 9.19
AATAATAAACACAATCAAATAAAATATGAAATATAA [GTGCAC_negctrl_site307] | 9.46
CAAATAAATATTAAAAGTACACACAGATACACTAAT [XGTACX_site3749] | 9.88
TAGATACAGAAACACACACACACATACATATATACA [CACACA_site3437] | 10.2
